Laboratory results as given in the supplement of paper PMC3334620.
The full ranking holds about 33,000 sequences; the median of “E-score (-0.5 to 0.5)” is about -0.012, and the highest 2% start at about 0.29. The sample holds the highest values, similar sequences and a random draw of the others, so the mix is not that of the screen.

What follows are sequences tested against T1, Ybr033w (UniProt P38073) (assay: PBM E-score (8-mer binding enrichment) (E-score (-0.5 to 0.5)); higher = stronger / more preferred TF binding). Settings: protein concentration: 200 nM; construct: GST-full length.
T1 sequence: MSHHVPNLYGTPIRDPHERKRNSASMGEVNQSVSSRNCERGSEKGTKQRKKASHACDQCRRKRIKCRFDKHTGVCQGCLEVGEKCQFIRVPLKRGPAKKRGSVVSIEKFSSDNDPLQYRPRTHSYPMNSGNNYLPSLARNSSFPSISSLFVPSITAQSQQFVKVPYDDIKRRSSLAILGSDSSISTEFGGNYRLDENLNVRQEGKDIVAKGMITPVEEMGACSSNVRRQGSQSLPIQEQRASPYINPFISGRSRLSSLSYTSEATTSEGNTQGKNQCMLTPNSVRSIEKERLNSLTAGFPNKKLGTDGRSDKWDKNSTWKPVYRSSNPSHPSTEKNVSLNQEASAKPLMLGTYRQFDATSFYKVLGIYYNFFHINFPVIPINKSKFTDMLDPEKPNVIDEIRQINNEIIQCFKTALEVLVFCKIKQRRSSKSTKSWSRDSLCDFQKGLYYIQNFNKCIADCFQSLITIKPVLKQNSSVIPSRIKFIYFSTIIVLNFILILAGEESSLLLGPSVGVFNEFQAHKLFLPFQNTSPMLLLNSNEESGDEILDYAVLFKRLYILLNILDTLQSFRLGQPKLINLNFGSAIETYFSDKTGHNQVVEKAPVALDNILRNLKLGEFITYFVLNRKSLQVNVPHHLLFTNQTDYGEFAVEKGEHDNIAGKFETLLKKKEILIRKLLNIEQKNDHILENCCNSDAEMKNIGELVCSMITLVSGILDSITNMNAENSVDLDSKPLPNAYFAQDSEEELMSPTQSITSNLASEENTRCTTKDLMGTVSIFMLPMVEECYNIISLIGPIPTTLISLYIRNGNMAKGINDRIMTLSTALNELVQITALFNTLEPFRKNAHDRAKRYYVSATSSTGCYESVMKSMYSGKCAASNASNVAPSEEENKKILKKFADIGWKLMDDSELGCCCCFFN
Method: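 Universal 'all 10-mer' protein binding microarrays (Agilent AMADID 015681) probed with GST-tagged S. cerevisiae TFs (full-length or DBD) made by in vitro transcription/translation (PURExpress), about 100-200 nM. Bound TF was detected with fluorescent anti-GST. Each ungapped 8-mer (which stands for itself and its reverse complement) is scored by the PBM enrichment score (E-score), a modified Wilcoxon-Mann-Whitney statistic from -0.5 to +0.5, computed with the Universal PBM Analysis Suite. Scale: above 0.35 generally sequence-specific binding.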

In order of falling “PBM E-score” value:
1. GGAAGAAC  0.461
2. GGAATAAC  0.453
3. ATAAATTA  0.375
4. ATAAATTG  0.365
5. AAAACTTA  0.362
6. ATTAAATG  0.347
7. GGAAGAAA  0.34
8. ATTCCACA  0.335
9. GAAACTTA  0.332
10. ATTAAATA  0.33
11. AAAACTAA  0.328
12. ATAAATCC  0.324
13. AGAATAAA  0.312
14. ATAAATTC  0.308
15. GGAATAAA  0.296
16. TTCAAGAA  0.296
17. ATCTTGCA  0.294
18. TCAAGAAA  0.291
19. AGAAATTG  0.281
20. GTTAAATA  0.278
21. AATGCAAA  0.274
22. TAAACTAA  0.271
23. ACTATTGA  0.243
24. TTCAAAAA  0.239
25. ATAAATCA  0.223
26. AAAAATTG  0.221
27. ATAAAATG  0.219
28. ATAAATCG  0.218
29. AAAACTAT  0.217
30. ATTAAATC  0.213
31. ATTCCACC  0.208
32. ACAAGAAA  0.206
33. GATAAGTA  0.205
34. CTAAATTC  0.204
35. TGAATAAA  0.195
36. GTAAATTA  0.193
37. CAAACTTA  0.191
38. AAAACTTC  0.176
39. CTAAATTA  0.173
40. AGAAGAAC  0.171
41. AACTTGGT  0.168
42. CCAAGAAA  0.167
43. TAAACTTA  0.166
44. AGAATAAT  0.163
45. ATAGTAGC  0.16
46. CGAAGAAA  0.156
47. GTCAAGAA  0.146
48. CGAATAAA  0.145
49. CGAAGAAC  0.145
50. AGAATAAC  0.141
51. AGAATAAG  0.14
52. CTTAAATA  0.114
53. GAGCGTTA  0.113
54. GAAACTTC  0.112
55. AAAGCTAG  0.103
56. ATAAATGC  0.0963
57. AGAAGAAA  0.0907
58. GTGTTAGA  0.0758
59. AGCACAGC  0.0732
60. CGAATAAC  0.07
61. AACGATGA  0.0671
62. AGTTACCG  0.0592
63. AGTCACAT  0.0586
64. ATTCTTAA  0.0371
65. ATCTTGCG  0.0267
66. GTCTTGCA  0.0132
67. CCTTGCTA  0.00278
68. TCACTGGA  0.00252
69. GATCGAGC  -0.00942
70. ATTGGTCG  -0.0127
71. GGTTCTAC  -0.0153
72. CAGAGTAA  -0.0159
73. AAAGCTTC  -0.0172
74. CATCGAGC  -0.0235
75. CGGGTAGA  -0.0322
76. AGATTCTG  -0.0373
77. ATTCCACG  -0.0625
78. ACTGGATG  -0.0668
79. TCCAACGA  -0.0709
80. CTCTAGCA  -0.0957
81. CTAGAGCC  -0.0992
82. ATAGGTGG  -0.108
83. CTGGAGAA  -0.115
84. GTAGACTA  -0.131
85. GTGCCCGA  -0.142
86. AGTTGCTC  -0.15
87. CCTAGCCG  -0.157
88. AGCTCTGG  -0.197
89. AGACTAGC  -0.208
90. CCGCGTGC  -0.231
91. GACCTCCC  -0.249
92. GCTTTCCC  -0.253
93. CGAGTGGC  -0.32
94. AGGAGCGG  -0.359
